In PubChem BioAssay (NCI):
Where “and” joins values, the source holds several entries; their conditions need not be identical. Identical values can stand only once. About 83,000 compounds went through this panel and 20% of them were active in at least one assay; those are over-represented in the sample as a whole.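 Method: cells in 96-well plates; compound added at one concentration; 48 h incubation; percent growth measured; values under 10 scored active.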 Calls of active or inactive are those of the source.

system: OVCAR-3 ovarian; assay: NCI-60 one-dose screen, 48 h (100 = growth as untreated, 0 = no growth, -100 = all killed); settings: 10 µM

SMILES | growth
Cc1cc(C)c(N2C(=O)CC(Sc3ccccc3N)C2=O)c(C)c1 (centres undefined) | 71.1% (inactive)
COc1cc(N)ccc1Nc1c2ccccc2nc2ccccc12 | 80.6% (inactive)
O=[N+]([O-])c1cc(S(=O)(=O)Nc2ccccc2)ccc1Cl | 106% (inactive)
CCOC(=O)[C@]1(Br)CC[C@@]1(Br)C(=O)OCC | 133% (inactive)
N#C/C(=C/N1C(=O)/C(=C/c2ccc([N+](=O)[O-])cc2)SC1=S)c1nc2ccccc2s1 | 82.2% (inactive)
Cn1ncc2cc3c(Nc4ccc(Cl)cc4)cccc3nc21 | 94.1% (inactive)
S=P(N1CC1)(N1CC1)N1CC1 | 118% (inactive) and 106% (inactive)
O=C1c2cccc3cc([N+](=O)[O-])cc(c23)C(=O)N1CCN1CCCC1 | -16.8% (active)
N#CC(=C1C=CC(=NO)C=C1)c1ccccc1 | -26.8% (active)
Cc1cc(N=C2C=CC(=[N+](C)C)C=C2)c(N)cc1N | 16.5% (inactive)
CN(C)CCNc1cccc2sc3ccc(O)cc3c(=O)c12 | 41.8% (inactive)
O=C(NC(=S)Nc1ccccn1)c1ccccc1 | 98% (inactive)
Cn1c2nc3ccccc3c-2nc2ccccc21 | 99.2% (inactive) and 93.3% (inactive)
CCC(C)(c1ccc(O)c(C)c1)c1ccc(O)c(C)c1 | 102% (inactive)
O=Nc1ccc(Nc2ccccc2)cc1 | 49.4% (inactive)
O=c1[nH]cc(/C=N\Nc2ccccc2)c(=O)[nH]1 | 81.2% (inactive)
CN(C)c1ccc(/C=C/c2ccnc3ccccc23)cc1N | 70.7% (inactive)
COc1cccc(C(c2cc3c(cc2O)OCO3)N2CCOCC2)c1OC (centres undefined) | 111% (inactive)
O=C1C=CC(=O)N1c1ccc(N2C(=O)C=CC2=O)cc1 | 103% (inactive)
CC(=O)O[C@H]1C(=O)[C@@]2(C)[C@H]([C@H](OC(=O)c3ccccc3)[C@]3(O)C[C@H](OC(=O)[C@H](O)[C@@H](NC(=O)c4ccccc4)c4ccccc4)C(C)=C1C3(C)C)[C@]1(OC(C)=O)CO[C@@H]1C[C@@H]2O | 0.613% (active) and 0.903% (active)
CCC(=O)Oc1ccc(/C=N/NC(N)=S)nc1 | 57.3% (inactive)
COc1ccc(C(C#N)=C2C=CC(=NO)C=C2)cc1 | 87.3% (inactive)
CN(CC(=O)O)c1ccc(/C=C/c2ccnc3ccccc23)cc1 | 90.4% (inactive)

system: HS 578T breast; assay: as above; settings: 10 µM

SMILES | growth
Cc1cc(C)c(N2C(=O)CC(Sc3ccccc3N)C2=O)c(C)c1 (centres undefined) | 81% (inactive)
COc1cc(N)ccc1Nc1c2ccccc2nc2ccccc12 | 102% (inactive)
O=[N+]([O-])c1cc(S(=O)(=O)Nc2ccccc2)ccc1Cl | 101% (inactive)
CCOC(=O)[C@]1(Br)CC[C@@]1(Br)C(=O)OCC | 102% (inactive)
N#C/C(=C/N1C(=O)/C(=C/c2ccc([N+](=O)[O-])cc2)SC1=S)c1nc2ccccc2s1 | 90.4% (inactive)
Cn1ncc2cc3c(Nc4ccc(Cl)cc4)cccc3nc21 | 89% (inactive)
S=P(N1CC1)(N1CC1)N1CC1 | 113% (inactive) and 126% (inactive)
O=C1c2cccc3cc([N+](=O)[O-])cc(c23)C(=O)N1CCN1CCCC1 | -25.4% (active)
N#CC(=C1C=CC(=NO)C=C1)c1ccccc1 | -18.3% (active)
Cc1cc(N=C2C=CC(=[N+](C)C)C=C2)c(N)cc1N | 94.5% (inactive)
CN(C)CCNc1cccc2sc3ccc(O)cc3c(=O)c12 | 69.4% (inactive)
O=C(NC(=S)Nc1ccccn1)c1ccccc1 | 88.8% (inactive)
Cn1c2nc3ccccc3c-2nc2ccccc21 | 83.4% (inactive) and 87.5% (inactive)
CCC(C)(c1ccc(O)c(C)c1)c1ccc(O)c(C)c1 | 95% (inactive)
O=Nc1ccc(Nc2ccccc2)cc1 | 111% (inactive)
O=c1[nH]cc(/C=N\Nc2ccccc2)c(=O)[nH]1 | 81.7% (inactive)
CN(C)c1ccc(/C=C/c2ccnc3ccccc23)cc1N | 80.2% (inactive)
COc1cccc(C(c2cc3c(cc2O)OCO3)N2CCOCC2)c1OC (centres undefined) | 95.5% (inactive)
O=C1C=CC(=O)N1c1ccc(N2C(=O)C=CC2=O)cc1 | 128% (inactive)
CC(=O)O[C@H]1C(=O)[C@@]2(C)[C@H]([C@H](OC(=O)c3ccccc3)[C@]3(O)C[C@H](OC(=O)[C@H](O)[C@@H](NC(=O)c4ccccc4)c4ccccc4)C(C)=C1C3(C)C)[C@]1(OC(C)=O)CO[C@@H]1C[C@@H]2O | -14.9% (active) and 2.62% (active)
CCC(=O)Oc1ccc(/C=N/NC(N)=S)nc1 | 117% (inactive)
COc1ccc(C(C#N)=C2C=CC(=NO)C=C2)cc1 | 99.6% (inactive)
CN(CC(=O)O)c1ccc(/C=C/c2ccnc3ccccc23)cc1 | 84.6% (inactive)

system: NCI/ADR-RES ovarian; assay: as above; settings: 10 µM

SMILES | growth
Cc1cc(C)c(N2C(=O)CC(Sc3ccccc3N)C2=O)c(C)c1 (centres undefined) | 75% (inactive)
COc1cc(N)ccc1Nc1c2ccccc2nc2ccccc12 | 92.7% (inactive)
O=[N+]([O-])c1cc(S(=O)(=O)Nc2ccccc2)ccc1Cl | 99.6% (inactive)
CCOC(=O)[C@]1(Br)CC[C@@]1(Br)C(=O)OCC | 107% (inactive)
N#C/C(=C/N1C(=O)/C(=C/c2ccc([N+](=O)[O-])cc2)SC1=S)c1nc2ccccc2s1 | 92.3% (inactive)
Cn1ncc2cc3c(Nc4ccc(Cl)cc4)cccc3nc21 | 89.1% (inactive)
S=P(N1CC1)(N1CC1)N1CC1 | 107% (inactive) and 88.6% (inactive)
O=C1c2cccc3cc([N+](=O)[O-])cc(c23)C(=O)N1CCN1CCCC1 | -2.54% (active)
N#CC(=C1C=CC(=NO)C=C1)c1ccccc1 | -37.2% (active)
Cc1cc(N=C2C=CC(=[N+](C)C)C=C2)c(N)cc1N | 80.4% (inactive)
CN(C)CCNc1cccc2sc3ccc(O)cc3c(=O)c12 | 45% (inactive)
O=C(NC(=S)Nc1ccccn1)c1ccccc1 | 55.3% (inactive)
Cn1c2nc3ccccc3c-2nc2ccccc21 | 99.3% (inactive) and 93.6% (inactive)
CCC(C)(c1ccc(O)c(C)c1)c1ccc(O)c(C)c1 | 103% (inactive)
O=Nc1ccc(Nc2ccccc2)cc1 | 87.9% (inactive)
O=c1[nH]cc(/C=N\Nc2ccccc2)c(=O)[nH]1 | 56.4% (inactive)
CN(C)c1ccc(/C=C/c2ccnc3ccccc23)cc1N | 68% (inactive)
COc1cccc(C(c2cc3c(cc2O)OCO3)N2CCOCC2)c1OC (centres undefined) | 104% (inactive)
O=C1C=CC(=O)N1c1ccc(N2C(=O)C=CC2=O)cc1 | 102% (inactive)
CC(=O)O[C@H]1C(=O)[C@@]2(C)[C@H]([C@H](OC(=O)c3ccccc3)[C@]3(O)C[C@H](OC(=O)[C@H](O)[C@@H](NC(=O)c4ccccc4)c4ccccc4)C(C)=C1C3(C)C)[C@]1(OC(C)=O)CO[C@@H]1C[C@@H]2O | -0.311% (active) and 9.92% (active)
CCC(=O)Oc1ccc(/C=N/NC(N)=S)nc1 | 25.1% (inactive)
COc1ccc(C(C#N)=C2C=CC(=NO)C=C2)cc1 | 94.8% (inactive)
CN(CC(=O)O)c1ccc(/C=C/c2ccnc3ccccc23)cc1 | 89.3% (inactive)
